# Assay outcomes: PubChem BioAssay, several laboratories
# In the library only some 2.1% were active in any assay of this set; here they are far more common.
# MsrA inh – inhibits bovine methionine sulfoxide reductase A | inhibition, % at 15.5 µM | purified bovine MsrA, absorbance read-out | 360,000 compounds, 0.75% hits; in the data active means inhibition above about 4.5%;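 further: 0% = vehicle wells with enzyme and 100% = reference inhibitor wells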
# bovine MsrA act – activators of bovine methionine sulfoxide reductase A; 360,000 compounds, 0.3% hits; activation, % at 10.6 µM; purified bovine MsrA, absorbance read-out; AID 602163; in the data active means activation above about 7.5%;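 further: 0% = vehicle and 100% = reference activator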
# SMARCA2 act – SMARCA2 function activation, primary screen; AID 652017; MG213 cells, MMTV-luciferase reporter, dexamethasone, overnight; 370,000 compounds, 1% hits; activation, % at 9.1 µM; in the data active means activation above about 7.8%;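 further: 0% = vehicle wells and 100% = reference activator wells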
# ABCB6 inh 2 – inhibitors of human ABC transporter ABCB6; K562-ABCB6 porphyrin accumulation, flow cytometry, 1 h; stronger effect = lower value; fluorescence ratio to DMSO, % at 10 µM; 360,000 compounds, 0.19% hits; AID 602162;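 active means fluorescence ratio to DMSO below 75%, the collection mean minus 3 SD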;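 further: signal is porphyrin accumulated inside mitochondria; 100% equals median channel fluorescence of DMSO control wells; lower ratio means ABCB6 inhibition with less porphyrin fluorescence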
# Target sequence (Q9NP58 whole entry, looked up): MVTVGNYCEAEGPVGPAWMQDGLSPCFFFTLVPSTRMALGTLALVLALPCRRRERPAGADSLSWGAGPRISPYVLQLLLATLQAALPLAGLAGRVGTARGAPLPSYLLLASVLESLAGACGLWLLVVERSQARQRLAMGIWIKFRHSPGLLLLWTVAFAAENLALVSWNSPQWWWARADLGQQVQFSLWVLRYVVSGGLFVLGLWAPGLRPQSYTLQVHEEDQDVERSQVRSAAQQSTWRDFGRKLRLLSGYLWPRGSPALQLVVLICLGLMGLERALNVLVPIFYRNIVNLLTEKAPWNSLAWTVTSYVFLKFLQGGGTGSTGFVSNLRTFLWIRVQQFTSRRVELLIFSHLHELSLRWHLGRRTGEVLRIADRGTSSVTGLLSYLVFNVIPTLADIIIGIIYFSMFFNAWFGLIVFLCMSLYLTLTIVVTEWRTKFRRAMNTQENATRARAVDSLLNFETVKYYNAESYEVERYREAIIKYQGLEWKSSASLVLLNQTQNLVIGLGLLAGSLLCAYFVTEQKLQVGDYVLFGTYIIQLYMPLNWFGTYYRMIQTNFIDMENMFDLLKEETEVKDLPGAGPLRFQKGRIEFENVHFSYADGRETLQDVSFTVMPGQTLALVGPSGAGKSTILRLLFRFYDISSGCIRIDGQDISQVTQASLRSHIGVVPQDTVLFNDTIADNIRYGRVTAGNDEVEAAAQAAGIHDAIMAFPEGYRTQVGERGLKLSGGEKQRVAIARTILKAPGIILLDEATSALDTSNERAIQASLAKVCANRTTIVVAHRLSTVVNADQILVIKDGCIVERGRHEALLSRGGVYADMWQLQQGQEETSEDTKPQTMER
# ABCB6 inh CP1 – inhibitors of human ABC transporter ABCB6. shares compounds with ABCB6 inh 2. K562-ABCB6 porphyrin accumulation, flow cytometry, 1 h; stronger effect = lower value. ratio response (% of DMSO), % at 10 µM. 700 tested, under 10 active. AID 602430;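 active means repeat-averaged ratio response below 75% of DMSO, the collection mean minus 3 SD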;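 further: median porphyrin fluorescence at 575 nm with 488 nm excitation from mitochondria; lower ratio means less porphyrin signal so ABCB6 inhibition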
# * marks the source's active call; other numbers are inactive results; nt = no result given.
SMILES,MsrA inh,bovine MsrA act,SMARCA2 act,ABCB6 inh 2,ABCB6 inh CP1
CC1CCN(c2ccc3nnc(CCC(=O)NCCCOC(C)C)n3n2)CC1,0,-3,-1,99,99
O=C(c1ccc(COc2ccc(Cl)cc2)o1)N1N=C(C(F)F)CC1(O)C(F)F (centres undefined),1,-5,-7,95,101
O=C(N/N=C/c1ccc(Br)s1)c1cccs1,3,-4,-2,95,nt
Cc1ccc2nc(-c3ccc(Cl)cc3)c(Cc3cccc(Cl)c3)n2c1,1,-4,0,93,nt
COc1ccc([C@H]2OC(=O)C[C@@H]2C(=O)N2CCCCC2)cc1OC,nt,nt,-3,nt,nt
COc1cc2cc(C(=O)N/N=C/c3ccccc3Cl)[nH]c2cc1OC,1,-15,1,98,nt
O=C(CN1C(=O)S/C(=C/c2cccs2)C1=O)N1CCCC1,3,-5,-2,94,nt
Cc1cc2c(C)nc(Cc3ccccc3)nc2o1,-1,-2,2,9.0*,99
Cc1ccsc1/C=N\Nc1cn[nH]c(=O)c1Cl,4,-6,5,101,nt
Cc1ccc(NC(=O)c2ccc(CS(=O)(=O)Cc3ccccc3C)o2)c(C)c1,nt,nt,-3,nt,nt
O=C(Nc1cccc(-c2ccc(N3CCOCC3)nn2)c1)c1ccc(Cl)cc1,1,-2,2,98,nt
COc1cccc(C(=O)O/N=C(\N)c2ccccn2)c1OC,1,-2,0,95,nt
CC(C(=O)NC(=O)NC1CCCCC1)N1CCN(C(c2ccccc2)c2ccccc2)CC1 (centres undefined),-2,-6,0,73*,100
Cc1cccc(NC2=C(C#N)C(=O)NC3(CCCC3)S2)c1,1,-3,-2,106,nt
Cc1c(Cl)cccc1-c1ccc(/C=N/n2cnnc2)o1,3,-3,1,100,nt
CCn1nc(C(=O)O)c(=O)c2cc3c(cc21)OCO3,2,-4,-6,71*,99
Cc1cccc(C)c1OCCOC(=O)c1cccc(S(=O)(=O)N2CCOCC2)c1,0,-3,-1,71*,100
CCC(=O)Nc1ccc(NC(=O)CCc2ccccc2)cn1,1,-2,-2,92,nt
COc1ccc([N+](=O)[O-])cc1NC(=O)C1CCCO1 (centres undefined),2,-10,-4,71*,101
O=C(CSc1nc2sc3c(c2c(=O)n1-c1ccc(Cl)cc1)CCC3)Nc1ccc(C(=O)O)cc1,nt,nt,-2,nt,nt
Cc1cc(C)cc(NC(=O)OC2CC3CC2[C@H]2CCCCN2[C@H]3C)c1 (some centres undefined),nt,nt,-2,nt,nt
CC(NC(=O)CN1CCc2ccccc21)c1ccccc1 (centres undefined),1,-1,-4,59*,103
COC(=O)[C@H](CCSC)NC(=O)Nc1ccc(C)c(C)c1,0,-5,-3,69*,101
COCCn1c(C)cc(C(=O)CSc2ccc3ccccc3n2)c1C,2,-2,4,99,nt
CCOc1ccc(-c2noc(-c3ccncc3)n2)cc1OCC,1,-2,-3,101,nt
SMILES,MsrA inh,bovine MsrA act,SMARCA2 act,ABCB6 inh 2,ABCB6 inh CP1
O=C(Nc1cccc(Oc2ccccc2)c1)C1Cc2c(-c3ccc4c(c3)OCO4)ccnc2O1 (centres undefined),0,-2,-4,102,98
Cc1cccc(NC(=O)c2oc3ccc(S(=O)(=O)N4CCOCC4)cc3c2C)c1C,1,-11,0,68*,99
Fc1ccccc1-c1n[nH]c(=S)n1N=Cc1ccc(OCc2ccccc2)cc1,nt,nt,-5,nt,nt
CCOC(=O)C1=CC[C@@H](c2ccccc2Cl)N(S(=O)(=O)c2ccc(C)cc2)[C@H]1C(=O)OCC,1,0,0,95,nt
Cc1cccc(-c2noc(CSc3ccccc3)n2)c1,0,-5,3,84,nt
N=C(N)Sc1nc(N2CCCCC2)nc(N2CCCCC2)n1,-1,-5,-1,98,nt
CCn1c(SCC(=O)n2c(C)c(C)c3ccccc32)nnc1-c1ccco1,-1,-11,-3,73*,99
O=C(O)CCCCCNc1nc2ncn(Cc3ccccc3)c2c(=O)[nH]1,0,-4,0,57*,100
CCCCOCCCNCc1cccn1CCN1CCOCC1,2,0,-2,66*,100
COC(=O)CSc1nnc(SCc2ccc(OC)cc2)s1,0,-2,-10,97,nt
COc1ccc(N2CCN(C(=O)CCCCCn3c(=S)[nH]c4ccc(N5CCOCC5)cc4c3=O)CC2)cc1,2,-2,-9,73*,96
C[C@@H]1C(=O)N2N=Cc3ccccc3[C@H]2N2N=Cc3ccccc3[C@@H]12,nt,nt,-3,nt,nt
Cc1ccccc1CN1CCCCC(NC(=O)Cc2cccs2)C1=O (centres undefined),nt,nt,0,nt,nt
CCc1ccc(C(O)c2ncc(-c3ccccc3OC)[nH]2)cc1 (centres undefined),0,5,-2,73*,98
CC1(C(=O)N2CCN(C(=O)c3ccco3)CC2)CCN1Cc1ccccc1OC(F)F (centres undefined),-1,-3,-1,70*,99
Cc1cccc(C)c1OCCOC(=O)c1ccc(S(=O)(=O)N2CCCC2)cc1,0,-1,2,97,nt
Cc1cccc(-c2cccc3c4c([nH]c23)[C@@H]2C[C@H](N(C)C(=O)OCc3ccccc3)[C@H]([C@H](C)O)CN2CC4)c1,nt,nt,-5,nt,nt
CC1(C(=O)NS(=O)(=O)c2ccc(C#N)cc2)CCN1C(=O)CCc1ccc(Cl)cc1Cl (centres undefined),1,-2,-2,73*,100
CC(C)c1cc(NCCOCCO)n2c(nc3ccccc32)c1C#N,0,-1,-1,73*,99
O=C(Nc1cccc(OC(F)(F)F)c1)C1Cc2c(-c3ccc4c(c3)OCO4)ccnc2O1 (centres undefined),1,-2,-4,101,99
C[C@H]1[C@@H](C(=O)N2CCCC2)CC(=O)/C(=N/OCc2ccccc2)C[C@@H]1c1ccccc1,nt,nt,-3,nt,nt
COc1ccc(CN(CCN2CCOCC2)C(=O)c2cc(F)ccc2C)cc1OC,nt,nt,7,nt,nt
OC(c1ccc(F)cc1)c1nc(/C=C/c2ccccc2)cs1 (centres undefined),-1,-3,1,61*,98
CCN(CC)S(=O)(=O)c1cccc(-n2c(O)c(C=Nc3ccccc3C(=O)O)c3ccccc3c2=O)c1,2,0,-2,74*,83
Cc1cc(C)nc(NS(=O)(=O)c2cccs2)c1,2,-2,-4,69*,97
COc1ccc([C@@H]2Sc3cc(OC)ccc3N(CCN(C(C)C)C(C)C)C(=O)[C@H]2OC(C)=O)cc1,1,-2,-1,51*,101
O=C(Nc1cccc(Cl)c1)c1cc2c(=O)n3ccccc3nc2s1,0,-3,3,93,104
Cn1c(=O)c2ncn(CC(=O)NCCOCc3ccccc3Cl)c2n(C)c1=O,-1,-5,-1,66*,100
Cc1occc1C(=O)NNC(=O)c1ccc(F)cc1,1,5,-2,106,nt
